The supplement of paper PMC6279402
Structures can show the parent of a compound that is named as a salt. ± gives the standard deviation of the averaged measurements.

System: A549
Assay: relative viability (normalised to negative control = 1, bortezomib = 0) (fraction); higher = less cytotoxic
Conditions: inflammatory serum-free RHB-A with cytokines + LPS, 5 d + 24 h CellTiter-Blue
[1] = compound 30 nM, GSK126 pretreatment: 5 uM GSK126
[2] = compound 30 nM, GSK126 pretreatment: none (vehicle)
[3] = compound 300 nM, GSK126 pretreatment: 5 uM GSK126
[4] = compound 300 nM, GSK126 pretreatment: none (vehicle)

SMILES	relative viability [1]	relative viability [2]	relative viability [3]	relative viability [4]
CC(=O)O[C@H]1C(=O)[C@@]2(C)[C@H]([C@H](OC(=O)c3ccccc3)[C@]3(O)C[C@H](OC(=O)[C@H](O)[C@@H](NC(=O)c4ccccc4)c4ccccc4)C(C)=C1C3(C)C)[C@]1(OC(C)=O)CO[C@@H]1C[C@@H]2O [Paclitaxel; Taxol]	0.391 ± 0.044	0.242 ± 0.009	0.368 ± 0.077	0.301 ± 0.048
CN(C)C1CCN(C(=O)c2ccc(NC(=O)Nc3ccc(-c4nc(N5CCOCC5)nc(N5CCOCC5)n4)cc3)cc2)CC1	0.329 ± 0.01	0.428 ± 0.011	0.0588 ± 0.0043	0.088 ± 0.0042
O=C(CCBr)N1CCN(C(=O)CCBr)CC1 [Pipobroman]	0.735 ± 0.045	0.705 ± 0.026	0.725 ± 0.096	0.822 ± 0.12
C=CC(=O)Nc1cc2c(Nc3ccc(F)c(Cl)c3)ncnc2cc1OCCCN1CCOCC1 [CI-1033(Canertinib)]	0.602 ± 0.014	0.595 ± 0.017	0.483 ± 0.028	0.502 ± 0.028
Nc1nc2[nH]cc(CCc3ccc(C(=O)N[C@@H](CCC(=O)O)C(=O)O)cc3)c2c(=O)[nH]1 [Pemetrexed; Pemetrexed Disodium]	0.89 ± 0.07	0.88 ± 0.078	0.829 ± 0.1	0.879 ± 0.095
COc1cccc2cc(-c3nc(C4CCC(C(=O)O)CC4)n4ncnc(N)c34)[nH]c12 (stereo not drawn)	0.815 ± 0.016	0.797 ± 0.045	0.588 ± 0.07	0.718 ± 0.055
COc1cccc2c1C(=O)c1c(O)c3c(c(O)c1C2=O)C[C@@](O)(C(=O)CO)C[C@@H]3O[C@H]1C[C@H](N)[C@H](O)[C@H](C)O1 [Doxorubicin hydrochloride; 4'-Epiadriamycin; Doxorubicin HCl]	0.967 ± 0.022	0.9737 ± 0.0065	0.454 ± 0.027	0.463 ± 0.075
